# About 2,600 (0.7%) of roughly 370,000 compounds were called active.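 The calls were made as follows: active = inhibition above a cutoff: mean of compounds within the control limits plus 3 SD of those (cut at about 17% in these data); inactive = the rest.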 The entries come from a sample that favours actives as a whole.
# Molecular target: Sialate O-acetylesterase (Homo sapiens) (UniProt Q9HAT2)
# Assay: blockers of sialate O-acetylesterase activity-probe labeling – biochemical, fluorescence polarization, FP-Rh probe, 1536-well HTS, primary screen (AID 1053197);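 also: 0% = plate median of compound wells and 100% = probe without SIAE protein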
# Details: SIAE FP-Rh probe binding, at 9.66 µM, hits give high values
# Sialate O-acetylesterase (Homo sapiens), sequence (Q9HAT2 whole entry, looked up): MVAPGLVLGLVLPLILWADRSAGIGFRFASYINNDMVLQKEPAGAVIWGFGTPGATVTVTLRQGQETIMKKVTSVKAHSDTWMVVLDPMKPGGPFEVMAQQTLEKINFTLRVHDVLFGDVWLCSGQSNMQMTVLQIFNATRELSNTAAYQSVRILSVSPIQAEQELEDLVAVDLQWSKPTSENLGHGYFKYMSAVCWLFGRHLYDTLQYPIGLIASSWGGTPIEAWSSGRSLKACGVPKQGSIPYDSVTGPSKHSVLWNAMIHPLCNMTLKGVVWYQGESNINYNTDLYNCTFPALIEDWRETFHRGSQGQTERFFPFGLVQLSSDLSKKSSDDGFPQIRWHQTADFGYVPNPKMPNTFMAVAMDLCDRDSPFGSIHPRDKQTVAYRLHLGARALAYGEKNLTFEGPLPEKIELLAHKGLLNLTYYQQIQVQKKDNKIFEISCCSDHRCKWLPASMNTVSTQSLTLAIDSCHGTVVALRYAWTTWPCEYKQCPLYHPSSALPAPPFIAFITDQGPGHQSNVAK
row,SMILES,inhibition
1,CN1c2ccc(C=O)c3c(C=O)ccc(c23)N(C)C1(C)C,21.9% (active)
2,CC(c1c[nH]c2ccccc12)c1c(-c2ccccc2)n(C)c2ccccc12 (configuration not stated),10.3% (inactive)
3,CCn1c2ccccc2c2cc(NC(=O)CSc3nnc(-c4ccccc4)n3-c3ccc(C)cc3)ccc21,4.72% (inactive)
4,COc1ccc(CSc2nnc(SCC(=O)Nc3ccccc3C(F)(F)F)s2)cc1,2.74% (inactive)
5,NC(=O)Cc1ccc2sc(-c3ccccc3)nc2c1,5.29% (inactive)
6,Oc1ccc(N=Cc2c(O)ccc3ccccc23)cc1,21% (active)
7,CCOC(=O)C1Sc2[nH]c(=O)sc2C(c2ccc(Cl)cc2)C1C(=O)OCC (configuration not stated),24.7% (active)
8,CN(Cc1ccc(C(F)(F)F)cc1)C(=O)[C@H]1O[C@@H](n2cnc3c(N)ncnc32)[C@H](O)[C@@H]1O,81.3% (active)
9,O=C(c1cccc(C(F)(F)F)c1)N1CC[C@H]2[C@H](CCCN2Cc2cc(F)cc(F)c2)C1,1.24% (inactive)
10,CCc1ccc(/C=N/NC(=O)c2nnn(-c3nonc3N)c2CN2CCc3ccccc32)cc1,-0.3% (inactive)
11,Nn1c(SCC(=O)Nc2ccc(S(N)(=O)=O)cc2)nnc1-c1n[nH]c2c1CCC2,-5.56% (inactive)
12,CN(C)Cc1cn(-c2ccc(-c3noc4c3C(=O)N(CC(=O)N3CCOCC3)CC4)cc2)nn1,-2.28% (inactive)
13,O=[N+]([O-])c1ccc(N2CCN(c3ccc(F)cc3)CC2)cn1,1.56% (inactive)
14,COc1ccc(-c2cc(C(=O)NC(C(=O)O)C(C)C)c(C)o2)cc1OC (configuration not stated),-1.04% (inactive)
15,O=C(NC1CCCCN(Cc2cccc(C(F)(F)F)c2)C1=O)c1ccccc1I (configuration not stated),8.59% (inactive)
16,O=C(Nc1nc2ccc(Cl)cc2s1)c1cc(-c2ccc(Cl)cc2)nc2ccccc12,-3.74% (inactive)
17,CS(=O)(=O)N1CCN(C(=O)CSc2ccccc2)CC1,-3.36% (inactive)
18,CC(CCN1CCC(C(O)(c2ccccc2)c2ccccc2)CC1)Oc1ccc([N+](=O)[O-])cc1Cl (configuration not stated),1.3% (inactive)
19,CC(=O)Nc1cccc(Nc2ccc(C#N)cc2)c1,7.95% (inactive)
20,C=CCOC/C=C/C#CCN(CC=C)Cc1ccc(OC)cc1OC,-0.76% (inactive)
21,CC(C)CNS(=O)(=O)CC1NCCc2ccccc21 (configuration not stated),-2.16% (inactive)

row,SMILES,inhibition
1,CCCCNC(=O)C[C@H]1C(=O)N(Cc2ccc(OC)cc2)C2=CCCC[C@@]21C(=O)OCC,-2.41% (inactive)
2,CCOc1ccc(/C=N/OCC(=O)NCc2cccs2)cc1,-7.11% (inactive)
3,C/C(=N\NC(=O)c1cccnc1)c1ccc(-n2ccnc2)cc1,2.74% (inactive)
4,CCCNC(=O)Nc1ccc2c(c1)C(=O)N(C)[C@H]1CC[C@H](CC(=O)NCC3CCCCC3)O[C@@H]1CO2,-0.34% (inactive)
5,O=C(NC1CCC1)c1ccc(C#CC2CC2)cn1,3.02% (inactive)
6,CCOC(=O)C1CCN(C(=O)C(C)(C)NC(=O)Nc2ccccc2Cl)CC1,-1.25% (inactive)
7,CN(C(=O)c1cccc(NC(=O)Cc2cccc([N+](=O)[O-])c2)c1)C1CCCCC1,-12.1% (inactive)
8,O=C(CCl)NC1CCCCN(Cc2cccc(C(F)(F)F)c2)C1=O (configuration not stated),1.33% (inactive)
9,COC(=O)c1ccccc1SC1CC(=O)N(c2cccc(C)c2)C1=O (configuration not stated),-0.8% (inactive)
10,COc1cccc(/C=N/Nc2cc(C)nc(-c3ccccc3O)n2)c1O,18.5% (active)
11,COC(=O)[C@]12C[C@H](CC(=O)NCc3cccc4ccccc34)C(=O)N(CCc3ccc(OC)c(OC)c3)C1=C[C@H](C1CCCC1)O[C@@H]2C,-2.97% (inactive)
12,Cc1ccc(-n2c(COc3ccccc3)nnc2SCC(=O)Nc2ccc3c(c2)OCCO3)cc1,-2.64% (inactive)
13,O=C1CCC2(CCC(c3ccc(Cl)cc3)CC2)N1CCO (configuration not stated),6.92% (inactive)
14,C[C@H](C(=O)N(C)c1ccccc1)[C@@H](O)c1ccc2ccccc2c1,3.1% (inactive)
15,O=C(CSc1ccc(-c2ccco2)nn1)Nc1cccc(F)c1,17.1% (active)
16,Cc1ccc(OCc2nnc(SC/C=C/c3ccccc3)n2Cc2ccco2)cc1,4.07% (inactive)
17,C=CCN1C(C(=O)OC)CN(Cc2cn(Cc3ccccc3)nn2)CCS1(=O)=O (configuration not stated),5.02% (inactive)
18,COc1ccc(C2CC(c3cccc(OC)c3)=NN2c2ccc(S(N)(=O)=O)cc2)cc1 (configuration not stated),6.8% (inactive)
19,O=C1CCN(C(=S)NCCc2ccccc2)CC1,17.5% (active)
20,Cc1cc(NS(=O)(=O)c2ccc(NC(=O)CSc3nnc(-c4ccc(C(C)(C)C)cc4)n3Cc3ccco3)cc2)nc(C)n1,-2.29% (inactive)
21,COc1cccc(N(C)C(=O)[C@@H](C)[C@@H](O)c2ccc3ccccc3c2)c1,-4% (inactive)

row,SMILES,inhibition
1,CCCC[C@H](C(=O)N(CC)c1ccccc1)[C@@H](O)c1ccc2ccccc2c1,-0.99% (inactive)
2,O=C(CSc1ccc(Cl)cc1)NC1CC1,-0.71% (inactive)
3,CCN(CC)C(=O)CC[C@@H]1CC[C@]2(CCCN(S(=O)(=O)C3CCCCC3)C2)O1,0.62% (inactive)
4,Cc1ccc(C(=O)CCC(=O)N(C)CC(=O)Nc2c(Cl)cccc2Cl)cc1,4.52% (inactive)
5,Cc1cccc(C2c3c(n(C)c(=O)n(C)c3=O)N=C3c4ccccc4C(=O)C32)c1 (configuration not stated),17.7% (active)
6,C=CCN(C(=O)[C@@H](CCCC)[C@@H](O)c1ccc(Cl)cc1)c1ccccc1,-2.75% (inactive)
7,COC(=O)[C@]12C[C@H](CC(=O)NCc3ccccc3)C(=O)N(Cc3ccccc3)C1=C[C@H](COCc1ccccc1)O[C@@H]2C,-4.26% (inactive)
8,Cc1nc2ccc(C(=O)N3CCSCC3)cc2s1,80.7% (active)
9,CC(C)/C=N/NC(=O)c1cc(Br)ccc1O,19.5% (active)
10,COc1ccc(CN(CCN2CCOCC2)C(=O)c2ccc(C)cc2)cc1OC,-2.14% (inactive)
11,COc1ccc(-c2ccc3nnc(SCC(=O)Nc4ccc(NC(C)=O)cc4)n3n2)cc1,-23.3% (inactive)
12,CCOC(=O)[C@]12CCCC=C1N(Cc1ccc(OC)cc1)C(=O)[C@@H]2CC(=O)NCc1cccs1,0.94% (inactive)
13,C=C(C)C#CC(Cc1ccccc1)N(CC1CC1)/C(N)=N/C(=O)OCc1ccccc1 (configuration not stated),8.05% (inactive)
14,O=C(Nc1ccccc1)N1CCN(Cc2nc3ccccc3c(=O)[nH]2)CC1,12.6% (inactive)
15,CCn1c(CSc2ncccn2)nnc1SCC(=O)N1c2ccccc2CC1C (configuration not stated),6.44% (inactive)
16,COc1ccc(/C=C2\CC3(OC(C)=O)CCCN2C3)cc1 (configuration not stated),5.11% (inactive)
17,CCOC(=O)[C@]12CCCC3=C1N(CCC3)C(=O)[C@@H](CC(=O)NCC13CC4CC(CC(C4)C1)C3)C2,-1.2% (inactive)
18,COc1ccc(S[C@]2(C(=O)N(C)C)CC(=O)N(c3ccc(OC)cc3)[C@@H]2c2ccc(OC)cc2)cc1,-0.86% (inactive)
19,Cc1cc(C(=O)NN=C/C=C/c2ccco2)n[nH]1,3.3% (inactive)
20,Oc1ccc(C2Nc3cccc4cccc(c34)N2)cc1,58.9% (active)
21,CCOC(=O)[C@@]12CCC3=C1N(CCC3)C(=O)[C@H](CC(=O)N1CCN(C(=O)c3ccco3)CC1)C2,8.17% (inactive)

row,SMILES,inhibition
1,CC1CCCN(Cc2nc3c(c(=O)n(C)c(=O)n3C)n2CC(=O)c2ccccc2)C1 (configuration not stated),7.4% (inactive)
2,O=C(N/N=C/c1sc(N2CCCCC2)nc1-c1cccs1)c1cccnc1,19.6% (active)
3,CSc1ccc(C=Nn2c(-c3ccc(F)cc3)n[nH]c2=S)cc1,2.39% (inactive)
4,CCCCC(=O)NC(c1ccc(OC)c(OC)c1)c1ccc2cccnc2c1O (configuration not stated),15.1% (inactive)
5,CCCC[C@H]1C2CC(OC(=O)NCc3ccccc3)C(C2)[C@H]2CCCCN21 (some centres not stated),-0.4% (inactive)
6,COc1ccc(/C=N/NC(=O)c2ccncc2)cc1CN1CCCc2ccccc21,18.8% (active)
7,CC(C)CCNC(=O)C1CCCN(S(=O)(=O)c2ccc(F)cc2)C1 (configuration not stated),23.3% (active)
8,CCOC(=O)[C@]12CCCC3=C1N(CCC3)C(=O)[C@@H](CC(=O)N1CCSCC1)C2,-3.23% (inactive)
9,CC(C)N1CCCCC(NC(=O)c2ccc3ccccc3c2)C1=O (configuration not stated),-1.26% (inactive)
10,O=C(c1ccncc1)N1CC[C@H]2[C@H](CCCN2Cc2ccc(F)cc2)C1,2.68% (inactive)
11,CNC(=S)NNC(=O)c1ccc(N(C)C)cc1,10.3% (inactive)
12,S=C(NCCCc1cnc[nH]1)NCCCN(Cc1ccc(Cl)c(Cl)c1)c1ccc(Br)cn1,38.7% (active)
13,CCOc1cc(C(=O)O)ccc1OCCOc1ccccc1,-4.46% (inactive)
14,COc1ccc(-n2c(SCC(=O)Nc3ccccc3-c3ccccc3)nnc2-c2cccnc2)cc1,4.69% (inactive)
15,O=C(CSc1nc2ccccc2n1Cc1ccccc1)NNC(=S)Nc1ccccc1,2.33% (inactive)
16,CCCCCCN1CCS(=O)(=O)N(Cc2ccc(C(F)(F)F)cc2)C(C(=O)OC)C1 (configuration not stated),-2.85% (inactive)
17,COC[C@@H]1CCCN1c1ccc2c(c1)O[C@H](C)CCN(C1CC1)S2(=O)=O,-0.33% (inactive)
18,COC(=O)/C(=C1\Oc2ccc(C(C)(C)C)cc2S1)C(F)(F)F,0.75% (inactive)
19,CCCCCN1CCCCC(NC(=O)C(C)CCC)C1=O (configuration not stated),-1.97% (inactive)
